# According to PubChem BioAssay AID1845224 (National Center for Advancing Translational Sciences (NCATS), 2023):
# Inconclusive results are not listed. Unmarked numbers belong to inactive results. Calls of active or inactive are those of the source. Calls come from the whole dose curve; as a rule, active = well fitted curve in the direction sought with a large enough effect; inconclusive = small, poorly fitted or top-dose-only effect, or another doubt; inactive = no such curve, though single readings can be large or run the other way.
# Test system: NanoLuc luciferase (engineered Oplophorus gracilirostris luciferase)
# Assay: Confirmatory Nanoluciferase (NLuc) qHTS assay for identification of artifact compounds. For activity change, negative = inhibition: % of control where 0% means no effect.
# Conditions: secreted NLuc in S16 cell medium, luminescence, 5 min; series mostly up to 39 µM; activity change, negative = inhibition: at the top concentration
# Source text: PI: Alexander Tropsha Ph.D. UNC Eshelman School of Pharmacy University of North Carolina, Chapel Hill, North Carolina Hits from high-throughput screening (HTS) of chemical libraries are often false positives due to their interference with the assay detection technology. In response to this problem, we generated the largest publicly available library of chemical liabilities and developed a free webtool to predict HTS artifacts, both of which are described herein. More specifically, we generated, curated, and integrated HTS datasets for thiol reactivity, redox activity, and luciferase (firefly and nano) activity. Using these curated datasets, we developed and validated several Quantitative Structure-Interference Relationship (QSIR) models to predict nuisance behavior. […] These models were employed for virtual profiling of the National Center for Advancing Translational Science's (NCATS) in-house library, and 256 compounds for each assay were selected for the experimental validation of nuisance behavior. The BA for these external predictions ranged from 58 to 78% for compounds within the applicability domains of the models. […] The models developed in this study, along with aggregation models previously developed by our group (SCAM Detective) were implemented in "Liability Predictor," an online tool which may be used as part of chemical library design or for triaging HTS hits. Both the models and the curated datasets are publicly available at https://liability.mml.unc.edu/.
# PROTOCOL TABLE SEQUENCE No. (e.g., 1, 2, 3, etc.); PARAMETER (e.g., Cells, Incubation, Reagent, etc.); VALUE; DESCRIPTION. 1; Reagent; 2 uL; Nanoluciferase media. 2; Compounds and control; 16 nL; Kalypsis pin tool (Wako USA) equipped with a 1536-well pin head. 3; Incubation; 15 min. 4; Reagent; 2 uL; Luciferase enzyme. 5; Incubation; 5 min. 6; Detection; Luminescence, ViewLux microplate reader. NOTES (numbers refer to Sequence numbers above) 1. Medium was collected from the culture flasks of NLuc-expressing S16 cells (80% confluent) prior to cell plating, filtered through a 0.22um filter, and frozen at -20C prior to use. Media was diluted (1:55) and 2 uL was dispensed into all wells of a 1536-well assay plate (solid-bottom white plate; Greiner Bio One, Monroe, NC). 2. A Wako Pin-tool (Wako Automation, Richmond, VA) was used to transfer 16 nL of compounds (consisting of 7-plates in qHTS format, final concentration range 18.3 nM to 114 uM) or control Cilnidipine (final concentration range 623 nM to 80 uM). 3. 15 min. incubation at room temperature protected from light. 4. 2 uL of NLuc substrate (1:100 in Nano-Glo luciferase buffer; Nano-Glo luminescence assay, Promega, Madison, WI) was dispensed for a final assay volume of 4 uL. 5. Plates were centrifuged (121xg, 15 seconds) and incubated for 5 minutes. 6. Samples were read for luminescence on a ViewLux CCD imager (PerkinElmer). Data were normalized to no-enzyme (0% activity) and no-inhibitor (DMSO; 100%) controls and the resulting percent inhibition data were fitted to a 4-parameter Hill equation using NCATS in-house software.
# Potency is the fitted concentration of half-maximal effect.
SMILES,"activity change, negative = inhibition",Potency
C[C@H]1CC[C@@H]2[C@@H](C)[C@H]3C(CC4C5CC=C6CC(O[C@@H]7O[C@H](CO)C(O[C@@H]8O[C@@H](C)[C@H](O)[C@@H](O)[C@H]8O)[C@H](O)[C@H]7O[C@@H]7O[C@@H](C)[C@H](O)[C@@H](O)[C@H]7O)CC[C@]6(C)C5CC[C@@]43C)N2C1 (some centres undefined),-3.93%,–
CC(=O)O[C@H]1[C@H]2[C@@H](OC(=O)Cc3ccccc3)[C@@H](C)C[C@]2(OC(C)=O)C(=O)/C(C)=C/[C@@H]2[C@H](CC[C@@]13CO3)C2(C)C,-1.77%,–
CC(=O)O[C@H]1C2[C@@H](OC(=O)Cc3ccccc3)[C@@H](C)C[C@]2(OC(C)=O)C(=O)/C(C)=C/[C@@H]2[C@H](CC[C@@]13CO3)C2(C)C (some centres undefined),-10.7%,–
C[C@@H]1C[C@@H]2[C@H]([C@H]3C=C(COC(=O)c4ccccc4)[C@@H](O)[C@]4(O)[C@@H](O)C(OC(=O)c5ccccc5)=C[C@@]14C3=O)C2(C)C,-2.72% [at 19.8 µM],–
CC(C)(O)[C@@H]1[C@H]2OC(=O)[C@@H]1[C@]1(O)C[C@H]3O[C@]34C(=O)O[C@H]2[C@]14C,4.49%,–
COc1cc(=O)n2c(c1C(=O)N(C)Cc1nonc1C)CCN(C(=O)C1C(C)(C)C1(C)C)CC2,2.47%,–
CC1=C[C@H]2[C@]3(O)C(C=C(CO)C[C@]2(O)C1=O)[C@@H]1C(C)(C)[C@]1(O)[C@H](O)[C@H]3C (some centres undefined),2.09%,–
COc1cccc2c1C(=O)c1c(O)c3c(c(O)c1C2=O)CC(O)(C(C)=O)CC3OC1CC(NCc2ccc(CNC3CC(OC4CC(O)(C(C)=O)Cc5c(O)c6c(c(O)c54)C(=O)c4c(OC)cccc4C6=O)OC(C)C3O)cc2)C(O)C(C)O1 (centres undefined),–,15.4 µM (active)
O=P1(N(CCCl)CCCl)NC(OO)CCO1 (centres undefined),-7.69%,–
